This note sets out measurements from PubChem BioAssay (NCI).

“And” between values parts separate entries of the source, which are not always exact repeats. Equal entries are not always repeated. This is part of a sample that, as a whole, favours compounds with a hit. Of some 83,000 tested, about 20% had one in any assay.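 A percent growth of 40 corresponds to 60% growth inhibition; 0 means no net growth; -100 means all cells died. Active threshold: below 10.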 The source made the active and inactive calls.

Holding throughout (assay): NCI-60 one-dose screen, 48 h (100 = growth as untreated, 0 = no growth, -100 = all killed)
Common to all, as to details: 10 µM unless noted

Experiment [1] concerns HT29 colon.
Experiment [2] has as its system SNB-75 CNS.
Experiment [3] relates to SNB-19 CNS.
The test system of experiment [4] is U251 CNS.
In experiment [5] the test system is PC-3 prostate.
For experiment [6], the system named is SK-MEL-5 melanoma.
The test system of experiment [7] is UACC-62 melanoma.
Experiment [8] has as its system SK-MEL-28 melanoma.
In experiment [9] the test system is SK-MEL-2 melanoma.
Experiment [10] has as its system EKVX NSCLC.
The subject of experiment [11] is SN12C renal.
Experiment [12] concerns UO-31 renal.
The test system of experiment [13] is TK-10 renal.
In experiment [14] the test system is ACHN renal.
In experiment [15] the test system is A498 renal.
In experiment [16] the test system is CCRF-CEM leukemia.
The test system of experiment [17] is MOLT-4 leukemia.
Experiment [18] concerns LOX IMVI melanoma.
Experiment [19] deals with CAKI-1 renal.

For the molecule `CC1(c2ccc3ccccc3c2)CCC(=O)O1` (stereo not drawn), the growth in experiment [1] was 96.9% (inactive); in [2], 100% (inactive); in experiment [3], 106% (inactive); in experiment [4], 99.9% (inactive); in [5], 97.9% (inactive); in [6], 105% (inactive). Further, the growth in [7] was 95.7% (inactive); in experiment [8], 102% (inactive); in [9], 86.6% (inactive); in [10], 111% (inactive); in experiment [11], 102% (inactive); in experiment [12], 81.1% (inactive). Besides, the growth is 93.5% (inactive) in experiment [13]; 101% (inactive) in [14]; 113% (inactive) in experiment [15]; 105% (inactive) in [16]; 95.2% (inactive) in experiment [17].
On to `CC(C)O/N=C/c1cc(NC(=S)OC(C)C)ccc1Cl`, for which the growth in experiment [7] is 13.4% [100 µM] (inactive) and 21.6% [100 µM] (inactive); in experiment [13], 53.5% [100 µM] (inactive) and 36.1% [100 µM] (inactive).
As for `COc1ccc(-c2coc3c4c(ccc3c2=O)OCO4)cc1OC`, the growth in [7] is 43.3% [100 µM] (inactive) and 6.94% [100 µM] (active); in experiment [13], 54.4% [100 µM] (inactive) and 6.05% [100 µM] (active).
Take `N=C1N=C(N)CS1`: the growth in experiment [1] is 105% (inactive); in experiment [2], 92.1% (inactive); in experiment [3], 104% (inactive); in [5], 101% (inactive); in [6], 98.4% (inactive); in experiment [7], 100% (inactive). Also, the growth in experiment [8] was 109% (inactive); in experiment [9], 116% (inactive); in experiment [11] it was 99.9% (inactive); in [12], 93.2% (inactive); in experiment [13] it was 131% (inactive); in experiment [14], 116% (inactive). Moreover, the growth in experiment [15] was 90.7% (inactive); in experiment [16], 104% (inactive); in [17] it was 99.1% (inactive).
For `Cc1ccc(NC(=O)/C(=N\NC(N)=O)c2c(O)c3ccccc3[nH]c2=O)cc1`, the growth is 87% [100 µM] (inactive) and 83% [100 µM] (inactive) in experiment [7]; 123% [100 µM] (inactive) and 118% [100 µM] (inactive) in experiment [13].
`Nc1ccccc1SC1CC(=O)N(c2cccc3ccccc23)C1=O` (stereo not drawn): the growth in [1] is 106% (inactive); in experiment [2] it was 76.4% (inactive); in experiment [4], 97.3% (inactive); in [5], 87.7% (inactive); in experiment [6], 96.7% (inactive); in experiment [7], 82.6% (inactive). Moreover, the growth in experiment [18] was 97.1% (inactive); in experiment [8], 96.3% (inactive); in experiment [9] it was 92.6% (inactive); in experiment [11], 98.3% (inactive); in [12] it was 68.6% (inactive); in experiment [13], 113% (inactive). Besides, the figures for the growth in [14], in experiment [15] and in [17] were 97.5% (inactive), 88.8% (inactive) and 83.5% (inactive), respectively.
Consider `Cc1ccc(F)cc1NC(=O)O/N=C(\Cl)C(C)C`, for which the growth in [7] is 82.6% [100 µM] (inactive) and 60.7% [100 µM] (inactive); in experiment [13], 65.6% [100 µM] (inactive) and 72.9% [100 µM] (inactive).
As to `CC(=Nc1ccncc1)C(C)=Nc1ccncc1`, the growth in experiment [7] is -98.5% [100 µM] (active) and -100% [100 µM] (active); in experiment [13], -74.8% [100 µM] (active) and -52.5% [100 µM] (active).
In the case of `NC(=O)NO`, the growth in experiment [1] is 104% (inactive) and 70.3% (inactive); in experiment [2], 91.7% (inactive) and 60.3% (inactive); in experiment [4] it was 96.6% (inactive) and 65.5% (inactive); in [5], 106% (inactive) and 72.6% (inactive); in experiment [6] it was 106% (inactive) and 80.5% (inactive); in [7], 103% (inactive) and 74.6% (inactive). The growth in experiment [18] was 101% (inactive) and 59% (inactive); in [8], 107% (inactive) and 45.5% (inactive); in experiment [9], 110% (inactive) and 94.1% (inactive); in experiment [10], 98.9% (inactive) and 59.5% (inactive); in experiment [11], 104% (inactive) and 71.5% (inactive); in experiment [12], 87.8% (inactive) and 48.8% (inactive). For the same molecule, the growth was 113% (inactive) and 85% (inactive) in [13]; 96.9% (inactive) and 67.5% (inactive) in [14]; 104% (inactive) and -7.21% (active) in experiment [15]; 82.2% (inactive) and 68% (inactive) in [16]; 95.9% (inactive) and 75.1% (inactive) in experiment [17].
`C[C@]12CC[C@@H]3c4ccc(OS(N)(=O)=O)cc4CC[C@H]3[C@@H]1CCC2=O`: the growth in experiment [7] was 9.29% [100 µM] (active) and 48.3% [100 µM] (inactive); in experiment [13], 31.9% [100 µM] (inactive) and 68.9% [100 µM] (inactive).
As to `COc1ccc(C)cc1NC(=S)C#N`, the growth in experiment [7] was 74.4% [100 µM] (inactive) and 31.4% [100 µM] (inactive); in [13], 112% [100 µM] (inactive) and 36.2% [100 µM] (inactive).
For the molecule `O=C(NC1=NC2C=CC([N+](=O)[O-])=CC2S1)C(=O)Nn1c(=S)[nH]c2ccccc2c1=O` (stereo not drawn), the growth was -8.33% [100 µM] (active) and 16.8% [100 µM] (inactive) in [7]; 7.66% [100 µM] (active) and 13.1% [100 µM] (inactive) in experiment [13].
Consider `Cn1c2c(c3ccccc3c1=O)C(=O)c1ccccc1-2`, for which the growth in experiment [7] is 27.3% [100 µM] (inactive) and -100% [100 µM] (active); in experiment [13], -92.2% [100 µM] (active) and -100% [100 µM] (active).
For the molecule `CC[N+](CC)(CC(=O)Nc1c(C)cccc1C)Cc1ccccc1`, the growth is 101% (inactive) and 102% (inactive) in experiment [1]; 84.9% (inactive) and 101% (inactive) in experiment [2]; 95.4% (inactive) and 96.8% (inactive) in [3]; 75.6% (inactive) and 97.9% (inactive) in [4]; 84.3% (inactive) and 97.2% (inactive) in experiment [5]; 85.7% (inactive) and 98.7% (inactive) in experiment [6]. The growth in [8] was 99.7% (inactive) and 103% (inactive); in [9], 107% (inactive) and 119% (inactive); in experiment [10], 106% (inactive) and 100% (inactive); in experiment [11], 85.9% (inactive) and 100% (inactive); in [12], 92.6% (inactive) and 71.6% (inactive); in experiment [13], 144% (inactive) and 90.9% (inactive). The growth is 98.5% (inactive) and 101% (inactive) in experiment [14]; 108% (inactive) and 91.9% (inactive) in experiment [19]; 106% (inactive) and 107% (inactive) in experiment [15]; 2.65% (active) in experiment [16]; 99.8% (inactive) and 98.6% (inactive) in experiment [17].
For `C=C1C(=O)O[C@@H]2C[C@@]3(C)CC(=O)C=C(C)[C@@H]3C[C@H]12`, the growth in experiment [7] is -95.6% [100 µM] (active) and -86.6% [100 µM] (active); in [13], -87.6% [100 µM] (active) and -78.7% [100 µM] (active).
Turning to `NCCSC(C[N+](=O)[O-])c1ccccc1Cl` (stereo not drawn), the growth in [1] was 36% (inactive); in experiment [2] it was 105% (inactive); in experiment [3], 102% (inactive); in [4] it was 77.6% (inactive); in experiment [5], 68.1% (inactive); in experiment [6], 85.1% (inactive). Further, the growth was 92.6% (inactive) in [7]; 34.9% (inactive) in [9]; 100% (inactive) in experiment [10]; 104% (inactive) in experiment [11]; 63.3% (inactive) in experiment [12]; 51.8% (inactive) in experiment [13]. For the same molecule, the growth in experiment [14] was 107% (inactive); in experiment [19], 99.8% (inactive); in experiment [15], 36% (inactive); in experiment [16] it was 0.339% (active); in [17], -32.1% (active).
